Test results published in PubChem BioAssay (NCATS).
Results filed as inconclusive are left out. Entries that show only a call come without a potency. Active and inactive are the calls of the source. The call rests on the fitted dose curve; in most records, active means well fitted cell-killing curve with a large enough effect; inconclusive means small, poorly fitted or top-dose-only effect, or effect the other way; inactive means flat fitted curve, though single readings scatter.

What follows are compounds tested on Hek293T (assay: Primary qHTS to identify gynecologic anti-cancer compounds using libraries of approved drugs and bioactive compounds (AID 1345084; further: nearly all actives have a fitted effect of over 55% in size)). Details: Gynecologic cancer cell panel viability, ATPlite luminescence, 48 h, control line for the selectivity index; series mostly up to 57.5 µM.
Method in brief: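 Cell viability after 48 h drug treatment, ATPlite luminescence readout; five doses.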

Structure (SMILES)	Potency
C/C=C(/C)C1C=CC2CC(C)CC(C)C2C1/C(O)=C1\C(=O)NC(CC(C)(O)C(=O)O)C1=O (centres undefined)	inactive
CS[C@]1(CO)C(=O)N2[C@H]3C(=CC=C[C@@H]3O)C[C@@]2(SC)C(=O)N1C	inactive
COc1ccc2c3c4n(c2c1)[C@@H](C=C(C)C)OOC(C)(C)C[C@@H]4N1C(=O)[C@@H]2CCCN2C(=O)[C@]1(O)[C@H]3OCC=C(C)C	inactive
CC1=CC2/C=C(\C)CCCC(O)/C=C/C(=O)OC23C(=O)NC(CC(C)C)C3C1C (centres undefined)	inactive
C=CC(C)(C)c1[nH]c2c(CC=C(C)C)cc(CC=C(C)C)cc2c1C[C@@H]1NC(=O)[C@H](C)NC1=O	inactive
COc1cc(O)c2c(c1)/C=C/C[C@@H](O)[C@@H](O)C(=O)CCC[C@H](C)OC2=O	inactive
CC(=O)O[C@H]1CC[C@H]2[C@@H]3CC[C@H]4CC(=O)C=C(C)[C@]4(C)[C@H]3CC[C@]12C	inactive
COc1cc(N2CCN(C)CC2)ccc1N	inactive
COCC(C(=O)OC1CC2CCC(C1)N2C)c1ccccc1 (centres undefined)	inactive
N#CC(O[C@@H]1O[C@H](CO)[C@@H](O)[C@H](O)[C@H]1O)c1ccccc1 (some centres undefined)	inactive
CC[C@H]1C2CC3[C@@H]4N(C)c5ccccc5[C@]45C[C@@H]([C@H]2[C@H]5O)N3[C@H]1O	inactive
NC(=O)c1ncn2c1CN=C(c1ccccc1Br)c1cc(F)ccc1-2	inactive
Cc1c(N2C(=O)[C@@H]3[C@H](O)CCN3C2=O)ccc(C#N)c1Cl	inactive
CC(=O)O[C@@H]1[C@H]2CC[C@H]3[C@@](C)(O)[C@@H]4C[C@H](O)C(C)(C)[C@@]4(O)[C@H](O)C[C@@]13C[C@@]2(C)O	inactive
